# Paper PMC7862700, “An all-to-all approach to the identification of sequence-specific readers for epigenetic DNA modifications on cytosine”
# Legend:
# Assay in all cases: DAPPL (digital affinity profiling via proximity ligation, sequencing); 10 mM Tris-HCl pH 7.5, 50 mM NaCl, 1 mM DTT, 4% glycerol, room temperature, 30 min; GST-TFs on glutathione beads, 16-mer random dsDNA library, 0.1% formaldehyde crosslink after washing; high values mean tight binding
# FLI1 = target: T1, FLI1 (Homo sapiens, UniProt Q01543 1-452); settings: protein: recombinant; tags: N-terminal GST; dsDNA, one strand shown
# T1 sequence: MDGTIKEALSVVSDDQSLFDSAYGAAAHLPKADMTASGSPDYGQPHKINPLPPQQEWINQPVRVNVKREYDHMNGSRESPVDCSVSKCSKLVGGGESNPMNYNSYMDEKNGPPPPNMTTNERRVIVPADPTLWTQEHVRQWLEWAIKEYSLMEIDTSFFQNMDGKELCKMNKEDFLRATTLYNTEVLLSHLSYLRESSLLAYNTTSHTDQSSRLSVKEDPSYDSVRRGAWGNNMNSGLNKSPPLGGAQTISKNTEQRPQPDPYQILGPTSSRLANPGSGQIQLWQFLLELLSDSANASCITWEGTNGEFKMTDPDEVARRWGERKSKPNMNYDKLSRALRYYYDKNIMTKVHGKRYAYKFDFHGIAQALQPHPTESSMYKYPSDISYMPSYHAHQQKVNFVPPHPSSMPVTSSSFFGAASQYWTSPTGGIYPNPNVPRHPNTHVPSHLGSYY
# In short: (§1)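 The binding signal reported is, for every hexamer, its read frequency for a factor over its read frequency for the tag-only sample. Reads came from pools of yeast-expressed, GST-fused human transcription factors on glutathione beads, barcoded with DNA and mixed with that sample, which were incubated with 200 nmole of a random double-stranded 16-mer DNA library in Tris/NaCl/DTT/glycerol buffer at room temperature for 30 min. After washing, the pools were crosslinked with 0.1% formaldehyde, proximity-ligated with BsaI/T4 ligase for 1 h at 37 °C, PCR-amplified and sequenced on an Illumina NextSeq500.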
# ELK1 = target: T2, ELK1 (Homo sapiens, UniProt P19419 1-428); settings: protein: recombinant; tags: N-terminal GST; dsDNA, one strand shown
# T2 sequence: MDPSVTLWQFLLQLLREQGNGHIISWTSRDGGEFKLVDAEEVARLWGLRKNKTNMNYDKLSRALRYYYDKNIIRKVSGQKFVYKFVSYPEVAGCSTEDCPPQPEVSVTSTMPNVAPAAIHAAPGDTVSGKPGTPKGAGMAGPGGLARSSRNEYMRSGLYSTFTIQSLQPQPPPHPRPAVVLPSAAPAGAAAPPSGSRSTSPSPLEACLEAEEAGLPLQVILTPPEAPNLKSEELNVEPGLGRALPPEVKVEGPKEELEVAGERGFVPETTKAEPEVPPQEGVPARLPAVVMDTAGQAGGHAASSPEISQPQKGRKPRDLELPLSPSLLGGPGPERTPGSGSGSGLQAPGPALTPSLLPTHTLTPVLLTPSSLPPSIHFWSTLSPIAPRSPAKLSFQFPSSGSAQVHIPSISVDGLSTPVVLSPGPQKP
# In short: as §1
# GABPA = target: T3, GABPA (Homo sapiens, UniProt Q06546 1-454); settings: protein: recombinant; tags: N-terminal GST; dsDNA, one strand shown
# T3 sequence: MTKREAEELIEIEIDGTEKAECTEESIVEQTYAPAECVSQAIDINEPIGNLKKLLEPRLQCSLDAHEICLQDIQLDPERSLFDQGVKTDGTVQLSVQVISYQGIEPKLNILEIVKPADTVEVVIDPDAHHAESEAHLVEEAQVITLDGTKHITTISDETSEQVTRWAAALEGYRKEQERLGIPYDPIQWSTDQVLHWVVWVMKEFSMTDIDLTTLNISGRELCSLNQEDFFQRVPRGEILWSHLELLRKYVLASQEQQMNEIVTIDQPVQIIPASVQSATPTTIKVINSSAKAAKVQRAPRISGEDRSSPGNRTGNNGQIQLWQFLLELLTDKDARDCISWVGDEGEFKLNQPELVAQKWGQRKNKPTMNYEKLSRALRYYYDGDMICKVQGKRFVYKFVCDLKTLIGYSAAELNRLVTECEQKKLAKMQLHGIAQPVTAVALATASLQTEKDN
# In short: as §1
# ERG = target: T4, ERG (Homo sapiens, UniProt P11308 1-479); settings: protein: recombinant; tags: N-terminal GST; dsDNA, one strand shown
# T4 sequence: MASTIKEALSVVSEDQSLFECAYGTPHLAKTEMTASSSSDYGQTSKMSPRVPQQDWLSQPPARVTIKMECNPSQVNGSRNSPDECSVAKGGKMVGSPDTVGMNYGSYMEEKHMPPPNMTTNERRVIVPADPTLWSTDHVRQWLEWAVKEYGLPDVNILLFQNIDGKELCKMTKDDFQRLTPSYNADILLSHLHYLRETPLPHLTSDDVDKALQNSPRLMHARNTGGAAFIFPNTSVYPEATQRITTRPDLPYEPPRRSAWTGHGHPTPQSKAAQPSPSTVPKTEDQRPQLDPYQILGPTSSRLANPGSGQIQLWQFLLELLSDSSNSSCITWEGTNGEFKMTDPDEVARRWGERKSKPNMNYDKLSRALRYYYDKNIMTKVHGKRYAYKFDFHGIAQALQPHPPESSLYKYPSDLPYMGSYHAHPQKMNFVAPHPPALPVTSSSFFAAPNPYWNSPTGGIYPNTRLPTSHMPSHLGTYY
# In short: as §1
# ELF1 = ELF1 (Homo sapiens, UniProt P32519 1-619); settings: protein: recombinant; tags: N-terminal GST; dsDNA, one strand shown
# Chain of ELF1 (P32519 whole entry): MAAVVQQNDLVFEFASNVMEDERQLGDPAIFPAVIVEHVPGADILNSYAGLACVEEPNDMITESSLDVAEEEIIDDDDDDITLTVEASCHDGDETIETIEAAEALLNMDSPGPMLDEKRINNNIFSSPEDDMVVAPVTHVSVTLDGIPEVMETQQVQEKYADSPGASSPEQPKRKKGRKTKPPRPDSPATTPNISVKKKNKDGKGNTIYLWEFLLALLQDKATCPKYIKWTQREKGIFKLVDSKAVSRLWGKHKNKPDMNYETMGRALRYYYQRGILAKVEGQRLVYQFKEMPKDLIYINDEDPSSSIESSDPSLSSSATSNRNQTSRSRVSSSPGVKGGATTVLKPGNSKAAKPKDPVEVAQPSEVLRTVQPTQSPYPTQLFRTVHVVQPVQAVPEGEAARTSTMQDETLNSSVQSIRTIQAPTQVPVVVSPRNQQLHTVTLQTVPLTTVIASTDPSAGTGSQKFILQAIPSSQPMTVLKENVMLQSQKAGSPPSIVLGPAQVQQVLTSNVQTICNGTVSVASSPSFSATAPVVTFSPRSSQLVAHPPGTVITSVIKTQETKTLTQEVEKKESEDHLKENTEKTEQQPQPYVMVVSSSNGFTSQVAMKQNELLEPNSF
# In short: as §1
# EHF = target: T5, EHF (Homo sapiens, UniProt Q9NZC4 1-300); settings: protein: recombinant; tags: N-terminal GST; dsDNA, one strand shown
# T5 sequence: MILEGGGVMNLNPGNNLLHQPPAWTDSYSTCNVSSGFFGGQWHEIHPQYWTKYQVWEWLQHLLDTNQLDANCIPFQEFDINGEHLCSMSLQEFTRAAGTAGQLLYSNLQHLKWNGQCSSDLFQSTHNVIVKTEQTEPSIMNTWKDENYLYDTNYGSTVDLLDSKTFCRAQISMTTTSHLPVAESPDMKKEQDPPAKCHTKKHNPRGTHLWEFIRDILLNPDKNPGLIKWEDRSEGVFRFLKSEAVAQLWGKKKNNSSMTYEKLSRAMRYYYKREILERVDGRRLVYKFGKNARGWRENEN
# In short: as §1
# SPI1 = SPI1 (Homo sapiens, UniProt P17947 1-270); settings: protein: recombinant; tags: N-terminal GST; dsDNA, one strand shown
# In short: as §1
# SPIB = SPIB (Homo sapiens, UniProt Q01892 1-262); settings: protein: recombinant; tags: N-terminal GST; dsDNA, one strand shown
# Chain of SPIB (Q01892 whole entry): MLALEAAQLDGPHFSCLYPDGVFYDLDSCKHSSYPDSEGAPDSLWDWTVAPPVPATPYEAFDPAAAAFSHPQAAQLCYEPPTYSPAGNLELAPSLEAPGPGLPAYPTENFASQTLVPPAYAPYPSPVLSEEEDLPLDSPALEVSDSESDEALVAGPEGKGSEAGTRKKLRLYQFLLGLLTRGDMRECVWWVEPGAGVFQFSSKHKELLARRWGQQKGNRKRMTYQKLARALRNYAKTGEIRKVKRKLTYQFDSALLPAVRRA
# In short: as §1
# ELK3 = target: T6, ELK3 (Homo sapiens, UniProt P41970 1-407); settings: protein: recombinant; tags: N-terminal GST; dsDNA, one strand shown
# T6 sequence: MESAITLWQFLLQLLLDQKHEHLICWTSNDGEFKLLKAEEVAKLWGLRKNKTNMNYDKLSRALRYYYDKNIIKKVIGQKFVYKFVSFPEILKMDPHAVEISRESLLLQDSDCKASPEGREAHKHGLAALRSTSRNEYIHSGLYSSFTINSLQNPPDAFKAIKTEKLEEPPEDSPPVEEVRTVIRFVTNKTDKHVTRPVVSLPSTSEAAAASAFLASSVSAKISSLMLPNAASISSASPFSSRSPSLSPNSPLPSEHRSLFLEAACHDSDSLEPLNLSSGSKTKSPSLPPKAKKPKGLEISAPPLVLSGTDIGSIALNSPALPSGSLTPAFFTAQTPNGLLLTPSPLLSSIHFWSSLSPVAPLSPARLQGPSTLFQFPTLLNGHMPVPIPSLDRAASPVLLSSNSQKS
# In short: as §1
# FEV = target: T7, FEV (Homo sapiens, UniProt Q99581 1-238); settings: protein: recombinant; tags: N-terminal GST; dsDNA, one strand shown
# T7 sequence: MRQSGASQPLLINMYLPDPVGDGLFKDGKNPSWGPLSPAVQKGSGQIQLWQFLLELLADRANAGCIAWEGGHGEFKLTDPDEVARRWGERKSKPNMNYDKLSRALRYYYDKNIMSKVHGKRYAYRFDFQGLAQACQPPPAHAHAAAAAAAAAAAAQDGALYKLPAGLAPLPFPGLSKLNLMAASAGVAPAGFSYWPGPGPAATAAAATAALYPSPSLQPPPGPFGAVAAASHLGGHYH
# In short: as §1
# ETV5 = ETV5 (Homo sapiens, UniProt P41161 1-510); settings: protein: recombinant; tags: N-terminal GST; dsDNA, one strand shown
# Chain of ETV5 (P41161 whole entry): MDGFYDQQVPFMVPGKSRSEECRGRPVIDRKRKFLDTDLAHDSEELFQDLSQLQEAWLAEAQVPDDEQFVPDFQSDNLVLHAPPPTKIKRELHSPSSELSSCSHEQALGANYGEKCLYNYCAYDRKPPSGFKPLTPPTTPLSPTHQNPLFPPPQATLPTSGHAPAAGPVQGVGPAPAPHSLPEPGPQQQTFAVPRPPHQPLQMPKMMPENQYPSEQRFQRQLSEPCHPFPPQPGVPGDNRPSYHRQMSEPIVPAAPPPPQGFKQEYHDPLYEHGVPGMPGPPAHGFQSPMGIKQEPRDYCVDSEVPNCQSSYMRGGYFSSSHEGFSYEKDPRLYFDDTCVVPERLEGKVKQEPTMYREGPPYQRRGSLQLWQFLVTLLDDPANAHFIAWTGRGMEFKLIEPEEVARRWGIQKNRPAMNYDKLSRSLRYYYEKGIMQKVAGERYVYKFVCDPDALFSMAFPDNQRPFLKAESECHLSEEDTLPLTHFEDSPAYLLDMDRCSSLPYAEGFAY
# In short: as §1
# HSF1 = HSF1 (Homo sapiens, UniProt Q00613 1-529); settings: protein: recombinant; tags: N-terminal GST; chain copies: 3; dsDNA, one strand shown
# Chain of HSF1 (Q00613 whole entry): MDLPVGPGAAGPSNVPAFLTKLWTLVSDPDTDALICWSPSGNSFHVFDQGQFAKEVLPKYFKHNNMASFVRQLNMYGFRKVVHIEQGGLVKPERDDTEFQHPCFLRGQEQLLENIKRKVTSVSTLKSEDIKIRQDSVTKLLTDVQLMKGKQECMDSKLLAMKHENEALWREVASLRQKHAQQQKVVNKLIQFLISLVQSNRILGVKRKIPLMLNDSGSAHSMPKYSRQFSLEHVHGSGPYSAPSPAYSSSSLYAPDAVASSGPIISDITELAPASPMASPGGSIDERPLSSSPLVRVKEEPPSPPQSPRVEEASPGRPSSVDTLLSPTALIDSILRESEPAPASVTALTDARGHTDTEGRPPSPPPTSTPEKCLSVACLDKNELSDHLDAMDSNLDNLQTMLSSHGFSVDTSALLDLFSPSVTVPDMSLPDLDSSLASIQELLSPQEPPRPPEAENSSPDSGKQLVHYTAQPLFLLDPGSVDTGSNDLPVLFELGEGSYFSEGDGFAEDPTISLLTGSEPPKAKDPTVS
# In short: as §1
# SPIC = target: T8, SPIC (Homo sapiens, UniProt Q8N5J4 1-248); settings: protein: recombinant; tags: N-terminal GST; dsDNA, one strand shown
# T8 sequence: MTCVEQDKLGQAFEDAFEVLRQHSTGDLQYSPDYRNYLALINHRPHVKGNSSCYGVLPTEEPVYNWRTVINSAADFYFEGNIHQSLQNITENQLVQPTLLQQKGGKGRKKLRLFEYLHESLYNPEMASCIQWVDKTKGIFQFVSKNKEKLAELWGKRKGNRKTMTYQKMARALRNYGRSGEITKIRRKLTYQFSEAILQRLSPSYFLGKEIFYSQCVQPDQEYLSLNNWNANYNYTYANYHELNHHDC
# In short: as §1
# ELF4 = ELF4 (Homo sapiens, UniProt Q99607 1-663); settings: protein: recombinant; tags: N-terminal GST; dsDNA, one strand shown
# Chain of ELF4 (Q99607 whole entry): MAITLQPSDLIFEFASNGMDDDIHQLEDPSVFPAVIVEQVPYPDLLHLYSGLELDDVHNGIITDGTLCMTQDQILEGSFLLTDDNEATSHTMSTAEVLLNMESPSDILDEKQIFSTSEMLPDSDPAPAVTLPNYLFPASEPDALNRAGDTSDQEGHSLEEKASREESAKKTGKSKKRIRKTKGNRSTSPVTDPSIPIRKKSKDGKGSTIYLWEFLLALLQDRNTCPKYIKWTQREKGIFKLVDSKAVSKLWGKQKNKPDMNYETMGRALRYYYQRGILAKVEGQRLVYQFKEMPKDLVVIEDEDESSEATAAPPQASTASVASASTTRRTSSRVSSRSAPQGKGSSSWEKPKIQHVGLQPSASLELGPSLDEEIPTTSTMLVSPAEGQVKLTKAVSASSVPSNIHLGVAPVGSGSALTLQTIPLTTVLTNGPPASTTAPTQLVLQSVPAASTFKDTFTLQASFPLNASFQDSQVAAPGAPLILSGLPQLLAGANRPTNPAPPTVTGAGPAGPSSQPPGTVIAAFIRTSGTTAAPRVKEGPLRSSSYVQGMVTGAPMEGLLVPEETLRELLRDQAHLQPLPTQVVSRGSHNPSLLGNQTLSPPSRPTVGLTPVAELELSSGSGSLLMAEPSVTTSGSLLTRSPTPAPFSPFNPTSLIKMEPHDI
# In short: as §1
# ELK4 = target: T9, ELK4 (Homo sapiens, UniProt P28324-2 1-405); settings: protein: recombinant; tags: N-terminal GST; dsDNA, one strand shown
# T9 sequence: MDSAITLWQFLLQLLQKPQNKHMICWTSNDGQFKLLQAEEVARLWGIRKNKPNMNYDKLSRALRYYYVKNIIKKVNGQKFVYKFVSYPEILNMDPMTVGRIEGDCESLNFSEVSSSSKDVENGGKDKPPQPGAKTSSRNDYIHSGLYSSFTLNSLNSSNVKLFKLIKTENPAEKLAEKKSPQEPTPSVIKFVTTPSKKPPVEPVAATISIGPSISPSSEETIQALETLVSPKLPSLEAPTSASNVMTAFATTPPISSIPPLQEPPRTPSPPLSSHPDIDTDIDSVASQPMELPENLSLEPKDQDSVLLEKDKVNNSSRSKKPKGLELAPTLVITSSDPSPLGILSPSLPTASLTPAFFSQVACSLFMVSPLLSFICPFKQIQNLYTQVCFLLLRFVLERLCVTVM
# In short: as §1
# ETV2 = target: T10, ETV2 (Homo sapiens, UniProt O00321 1-342); settings: protein: recombinant; tags: N-terminal GST; dsDNA, one strand shown
# T10 sequence: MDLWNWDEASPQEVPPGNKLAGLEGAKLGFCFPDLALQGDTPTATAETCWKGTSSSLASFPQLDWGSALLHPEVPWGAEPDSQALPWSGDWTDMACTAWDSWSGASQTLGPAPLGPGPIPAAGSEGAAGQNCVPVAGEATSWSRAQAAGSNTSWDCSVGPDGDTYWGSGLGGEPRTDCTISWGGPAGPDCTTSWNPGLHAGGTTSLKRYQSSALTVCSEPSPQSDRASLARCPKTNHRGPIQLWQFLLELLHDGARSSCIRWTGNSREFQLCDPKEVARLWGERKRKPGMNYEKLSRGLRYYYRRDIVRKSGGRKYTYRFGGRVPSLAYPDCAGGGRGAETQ
# In short: as §1
# ELF3 = target: T11, ELF3 (Homo sapiens, UniProt P78545 1-371); settings: protein: recombinant; tags: N-terminal GST; dsDNA, one strand shown
# T11 sequence: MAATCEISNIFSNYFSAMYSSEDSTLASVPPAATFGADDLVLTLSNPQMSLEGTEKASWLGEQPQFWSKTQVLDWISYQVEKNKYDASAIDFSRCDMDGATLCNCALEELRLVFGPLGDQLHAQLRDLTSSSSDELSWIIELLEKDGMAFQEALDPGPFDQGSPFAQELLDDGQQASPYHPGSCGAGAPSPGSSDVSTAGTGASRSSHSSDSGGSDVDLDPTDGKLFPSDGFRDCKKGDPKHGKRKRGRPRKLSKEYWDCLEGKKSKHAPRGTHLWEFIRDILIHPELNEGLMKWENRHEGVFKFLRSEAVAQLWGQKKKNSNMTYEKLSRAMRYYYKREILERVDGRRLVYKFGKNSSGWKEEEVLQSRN
# In short: as §1
# CRX = CRX (Homo sapiens, UniProt O43186 1-299); settings: protein: recombinant; tags: N-terminal GST; dsDNA, one strand shown
# Chain of CRX (O43186 whole entry): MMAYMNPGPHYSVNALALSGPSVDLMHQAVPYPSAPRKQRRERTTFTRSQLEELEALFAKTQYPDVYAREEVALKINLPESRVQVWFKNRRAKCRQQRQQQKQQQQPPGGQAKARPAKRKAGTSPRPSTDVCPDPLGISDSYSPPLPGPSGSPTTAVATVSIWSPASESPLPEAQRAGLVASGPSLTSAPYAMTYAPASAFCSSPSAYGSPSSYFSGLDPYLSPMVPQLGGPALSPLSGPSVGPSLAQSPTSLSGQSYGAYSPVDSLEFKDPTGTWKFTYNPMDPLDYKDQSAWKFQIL
# In short: as §1
# ETV1 = ETV1 (Homo sapiens, UniProt P50549 1-477); settings: protein: recombinant; tags: N-terminal GST; dsDNA, one strand shown
# Chain of ETV1 (P50549 whole entry): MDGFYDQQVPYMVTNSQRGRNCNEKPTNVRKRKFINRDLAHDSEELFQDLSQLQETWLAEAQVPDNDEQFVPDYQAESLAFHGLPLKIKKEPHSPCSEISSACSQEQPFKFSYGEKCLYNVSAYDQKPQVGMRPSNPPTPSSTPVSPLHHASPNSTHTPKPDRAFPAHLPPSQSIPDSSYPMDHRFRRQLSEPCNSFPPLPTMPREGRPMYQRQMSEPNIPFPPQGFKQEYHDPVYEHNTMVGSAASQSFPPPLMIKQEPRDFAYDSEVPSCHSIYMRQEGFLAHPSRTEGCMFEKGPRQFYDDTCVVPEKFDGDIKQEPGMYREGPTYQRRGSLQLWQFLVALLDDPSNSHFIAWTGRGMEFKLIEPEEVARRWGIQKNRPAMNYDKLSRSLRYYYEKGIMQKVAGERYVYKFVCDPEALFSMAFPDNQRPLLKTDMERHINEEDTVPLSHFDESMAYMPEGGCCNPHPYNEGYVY
# In short: as §1
sequence,measurement,setting,value
TCCGAC,binding signal,FLI1,"1.42 fold enrichment (6-mer frequency, TF over GST control)"
same,binding signal,ELK1,"1.47 fold enrichment (6-mer frequency, TF over GST control)"
same,binding signal,GABPA,"1.32 fold enrichment (6-mer frequency, TF over GST control)"
same,binding signal,ERG,"1.46 fold enrichment (6-mer frequency, TF over GST control)"
same,binding signal,ELF1,"1.42 fold enrichment (6-mer frequency, TF over GST control)"
same,binding signal,EHF,"1.46 fold enrichment (6-mer frequency, TF over GST control)"
same,binding signal,SPI1,"1.37 fold enrichment (6-mer frequency, TF over GST control)"
same,binding signal,SPIB,"1.46 fold enrichment (6-mer frequency, TF over GST control)"
same,binding signal,ELK3,"1.56 fold enrichment (6-mer frequency, TF over GST control)"
same,binding signal,FEV,"1.68 fold enrichment (6-mer frequency, TF over GST control)"
same,binding signal,ETV5,"1.44 fold enrichment (6-mer frequency, TF over GST control)"
same,binding signal,HSF1,"1.23 fold enrichment (6-mer frequency, TF over GST control)"
same,binding signal,SPIC,"1.59 fold enrichment (6-mer frequency, TF over GST control)"
same,binding signal,ELF4,"1.44 fold enrichment (6-mer frequency, TF over GST control)"
same,binding signal,ELK4,"1.43 fold enrichment (6-mer frequency, TF over GST control)"
same,binding signal,ETV2,"1.35 fold enrichment (6-mer frequency, TF over GST control)"
same,binding signal,ELF3,"1.47 fold enrichment (6-mer frequency, TF over GST control)"
same,binding signal,CRX,"1.25 fold enrichment (6-mer frequency, TF over GST control)"
same,binding signal,ETV1,"1.55 fold enrichment (6-mer frequency, TF over GST control)"
